# In PubChem BioAssay (NCATS):
# Inconclusive results are not listed. Unmarked numbers belong to inactive results. Calls of active or inactive are those of the source. Calls follow the shape of the dose curve; as a rule, active = well fitted cell-killing curve with a large enough effect; inconclusive = small, poorly fitted or top-dose-only effect, or effect the other way; inactive = no such curve, though single readings can be large or run the other way.
# Assays:
# [1] = Viability qHTS for spleen associated tyrosine kinase inhibitor (SYKi) naive MV4-11 cells (AID 1963823); also: nearly all actives have a fitted effect of over 40% in size
# Outline: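 qHTS, SYK inhibitor-naive MV4-11; 500 cells/well; 72 hr compound exposure, 37 C; CellTiter-Glo added, 10 min RT; luminescence read.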
# [2] = Viability qHTS for spleen associated tyrosine kinase inhibitor (SYKi) drug resistant MV4-11 cells (AID 1963824); also: nearly all actives have a fitted effect of over 35% in size
# Outline: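 SYK-inhibitor-resistant MV4-11 AML cells were seeded at 500 per well onto compound and cultured 72 hours (37 °C, 5% CO2). CellTiter-Glo was then added, and after 10 min at room temperature, luminescence gave viability.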
# Potency is read from the fitted curve at half-maximal effect.
Compound,viability (% of control) [1],"viability, % of control [2]",Potency [1],Potency [2]
CC1(CO)CC[C@]2(C(=O)O[C@@H]3O[C@H](CO)[C@@H](O)[C@H](O)[C@H]3O)CC[C@]3(C)C(=CCC4[C@@]5(C)CC[C@H](O[C@@H]6O[C@H](C(=O)O)[C@@H](O)[C@H](O)[C@H]6O)C(C)(C)C5CC[C@]43C)C2C1 (stereo partly specified),87.4% [at 9.25 µM],104% [at 9.25 µM],–,–
C=C1CC[C@@H](O)[C@]2(C)CC[C@H]3C(=C)C(=O)O[C@@H]3[C@@H]12,–,–,18400 nM (active),11600 nM (active)
C[C@H](N)C(=O)N[C@@H](Cc1ccc(O)cc1)C(=O)N1CCC[C@H]1C(=O)NCC(=O)N[C@@H](CCCCN)C(=O)N[C@@H](Cc1ccccc1)C(N)=O,94.9% [at 9.25 µM],89.8% [at 9.25 µM],–,–
CCS(=O)c1nc(-c2cccc(OCc3ccccc3)c2)cc(C(F)(F)F)n1 (stereo unspecified),–,–,2910 nM (active),5800 nM (active)
C=C1C(=O)O[C@@H]2[C@H]3C(C)=CC(=O)C3=C(C)CC[C@@H]12,–,–,2060 nM (active),651 nM (active)
COc1cc(O)cc(C)c1C(=O)O[C@@H]1[C@H](O)[C@@H](CO)O[C@H]1n1ccc(=O)[nH]c1=O,–,–,2820 nM (active),2000 nM (active)
CC(=C\C(C)O)/C=C(\C)C(=O)CC1CC(CC(N)=O)CC(=O)O1 (stereo unspecified),–,–,inactive,inactive
COC(=O)C1=CO[C@@H](O[C@@H]2O[C@H](CO)[C@@H](O)[C@H](O)[C@H]2O)[C@@H]2[C@@H](CO)[C@@H](O)C(O)[C@H]12 (stereo partly specified),–,–,inactive,inactive
